Measurements as given in PubChem BioAssay.
Active and inactive are the calls of the source. Unless noted, the rule behind the calls is not given here.

What was measured:
[1] = compound effects on lung adenocarcinoma cell viability – A549, calcein-AM fluorescence, 48 h, basal, profiling panel (AID 1162); conditions: higher = more signal; note: test concentration not given here
[2] = compound effects on differentiated 3T3-L1 adipocyte viability – cell-based, 3T3-L1 adipocytes, calcein-AM fluorescence, 48 h, basal, profiling panel (AID 1163); conditions: 3T3-L1 adipocytes viability, higher = more signal; note: test concentration not given here
[3] = compound effects on hepatocellular carcinoma cell viability – HepG2, calcein-AM fluorescence, 48 h, basal, profiling panel (AID 1164); conditions: higher = more signal; note: test concentration not given here
[4] = compound effects on multiple myeloma cell viability – MM1S, calcein-AM fluorescence, 48 h, basal, profiling panel (AID 1165); conditions: higher = more signal; note: test concentration not given here
[5] = calcein-AM signal in unstimulated myeloma cells – cell-based, calcein-AM fluorescence, 48 h, PK04 Diversity Set, profiling panel (AID 1166); conditions: RPMI8226 myeloma viability, higher = more signal;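 note: cells grown under basal conditions without added stimulus; test concentration not given here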
[6] = JC-1 mitochondrial signal, unstimulated HepG2 cells – cell-based, JC-1 fluorescence, 24 h, 100 nL compound, profiling panel (AID 1167); conditions: HepG2 mitochondrial potential, higher = more signal; note: test concentration not given here
[7] = JC-1 mitochondrial signal, unstimulated adipocytes – cell-based, JC-1 fluorescence, 3T3-L1 adipocytes, 24 h, 100 nL compound, profiling panel (AID 1168); conditions: JC-1 mitochondrial fluorescence, higher = more signal, called active from +8 up or from −8 down; note: test concentration not given here
[8] = JC-1 mitochondrial signal, unstimulated myeloma cells – cell-based, JC-1 fluorescence, RPMI8226, 24 h, 100 nL compound, profiling panel (AID 1169); conditions: JC-1 mitochondrial potential fluorescence, higher = more signal; note: test concentration not given here
[9] = JC-1 mitochondrial signal, unstimulated MM1S myeloma – cell-based, JC-1 fluorescence, 24 h, 100 nL compound, profiling panel (AID 1170); conditions: MM1S mitochondrial potential, higher = more signal; note: test concentration not given here
[10] = resazurin metabolic signal in A549 cells – cell-based, resazurin fluorescence, 24 h, PK04 Diversity Set, profiling panel (AID 1171); conditions: A549 viability, higher = more signal, called active from +8 up or from −8 down; note: test concentration not given here
[11] = resazurin metabolic signal in HepG2 cells – cell-based, resazurin fluorescence, 24 h, PK04 Diversity Set, profiling panel (AID 1172); conditions: HepG2 viability, higher = more signal; note: test concentration not given here
[12] = budding yeast growth changes without added modifier – OD600, strain BY4716, 24 h, basal condition, primary screen (AID 1173); conditions: S. cerevisiae BY4716 growth, OD600, 24 h; higher = more signal, called active from +8 up or from −8 down
[13] = viability profiling in MM1S myeloma cells – cell-based, resazurin fluorescence, basal, 24 h, PK04 Diversity Set, profiling panel (AID 1174); conditions: higher = more signal, called active from +8 up or from −8 down; note: test concentration not given here
[14] = target: Dihydroorotate dehydrogenase (quinone), mitochondrial (Plasmodium falciparum (isolate 3D7)) (UniProt Q08210); assay: inhibition of P. falciparum DHODH – biochemical, C-terminal His tag, absorbance 600 nm, primary screen (AID 1175); conditions: PfDHODH enzyme, DCIP absorbance 600 nm; higher = more signal, called active from +8 up or from −8 down;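 note: recombinant parasite enzyme with a five histidine tag at its C terminus; test concentration not given here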
Sequence of Dihydroorotate dehydrogenase (quinone), mitochondrial (Plasmodium falciparum (isolate 3D7)) (Q08210 whole entry, looked up): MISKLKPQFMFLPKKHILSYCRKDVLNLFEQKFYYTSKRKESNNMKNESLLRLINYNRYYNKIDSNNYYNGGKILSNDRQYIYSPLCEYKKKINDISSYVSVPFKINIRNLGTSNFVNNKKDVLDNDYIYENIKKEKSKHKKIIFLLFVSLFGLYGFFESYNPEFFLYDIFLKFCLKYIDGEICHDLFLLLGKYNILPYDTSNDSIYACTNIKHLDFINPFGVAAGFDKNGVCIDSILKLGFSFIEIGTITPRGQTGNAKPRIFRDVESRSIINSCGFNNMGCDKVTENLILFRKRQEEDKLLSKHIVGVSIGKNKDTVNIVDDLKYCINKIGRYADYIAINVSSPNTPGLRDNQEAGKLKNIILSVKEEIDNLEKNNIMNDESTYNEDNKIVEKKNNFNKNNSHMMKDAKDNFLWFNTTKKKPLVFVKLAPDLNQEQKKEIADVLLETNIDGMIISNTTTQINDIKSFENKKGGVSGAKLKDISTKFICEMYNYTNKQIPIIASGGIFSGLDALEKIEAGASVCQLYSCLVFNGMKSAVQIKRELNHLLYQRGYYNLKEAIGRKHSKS

[15] = inhibition of PAO1 biofilm formation – strain PAO1, LB-PBS medium, absorbance 600 nm, primary screen (AID 1176); note: test concentration not given here; conditions: P. aeruginosa PAO1 growth/biofilm, A600, 12 h; higher = more signal
[16] = growth modulation of vineyard yeast isolate – strain RM11-1a, OD600, basal, 24 h, primary screen (AID 1177);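 note: cultures grown under basal conditions with no added stressor; test concentration not given here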; conditions: S. cerevisiae RM11-1a growth, OD600, 24 h; higher = more signal, called active from +8 up or from −8 down
[17] = growth of efflux-deficient E. coli DRC39 – strain DRC39, OD650, 24 h, E. coli filamentation inducers, primary screen (AID 1178);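 note: growth measured as culture turbidity by optical density at 650 nm; test concentration not given here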; conditions: E. coli DRC39 acrAB, higher = more signal, called active from +8 up or from −8 down
[18] = growth of efflux-deficient E. coli DRC39 – strain DRC39, OD650, 48 h, E. coli filamentation inducers, primary screen (AID 1179);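 note: screen aims at cell division blockers that make cells filament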; conditions: E. coli DRC39 delta-acrAB growth, higher = more signal, called active from +8 up or from −8 down
[19] = viability profiling in RPMI8226 myeloma cells – cell-based, resazurin fluorescence, basal, 24 h, PK04 Diversity Set, profiling panel (AID 1180); conditions: higher = more signal;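 note: RPMI8826 multiple myeloma cell line at 5000 cells per well; test concentration not given here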
[20] = target: E3 ubiquitin-protein ligase XIAP (Homo sapiens) (UniProt P98170); assay: small molecules binding XIAP protein – biophysical, small-molecule microarray, fluorescence 635 nm, primary screen (AID 1181); conditions: higher = more signal;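 note: score merges 667 nm emission and signal to noise over triplicate slides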
Sequence of E3 ubiquitin-protein ligase XIAP (Homo sapiens) (P98170 whole entry, looked up): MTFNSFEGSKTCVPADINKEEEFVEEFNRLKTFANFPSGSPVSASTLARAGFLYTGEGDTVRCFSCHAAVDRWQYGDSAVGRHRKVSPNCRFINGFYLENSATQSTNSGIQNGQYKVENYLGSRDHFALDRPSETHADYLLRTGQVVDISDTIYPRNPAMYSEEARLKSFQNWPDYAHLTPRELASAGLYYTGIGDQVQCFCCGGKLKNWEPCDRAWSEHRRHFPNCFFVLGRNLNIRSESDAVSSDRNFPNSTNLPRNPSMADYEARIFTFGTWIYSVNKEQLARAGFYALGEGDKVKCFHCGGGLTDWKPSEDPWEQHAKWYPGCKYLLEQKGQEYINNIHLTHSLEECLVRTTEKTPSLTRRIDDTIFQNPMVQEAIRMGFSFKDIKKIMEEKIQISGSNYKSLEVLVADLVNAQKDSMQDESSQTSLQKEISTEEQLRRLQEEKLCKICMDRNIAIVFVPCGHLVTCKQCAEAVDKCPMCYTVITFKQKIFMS

SMILES | z-score [1] | z-score [2] | z-score [3] | z-score [4] | z-score [5] | z-score [6] | z-score [7] | z-score [8] | z-score [9] | z-score [10] | z-score [11] | z-score [12] | z-score [13] | composite z-score [14] | z-score [15] | z-score [16] | z-score [17] | z-score [18] | z-score [19] | composite z-score [20]
COC(=O)[C@@]1(Cc2ccccc2)[C@H]2c3cc(C(=O)N(C)C)n(Cc4ccc(Cl)c(C(F)(F)F)c4)c3C[C@H]2CN1C(=O)c1ccccc1 | -1.42 | 0.562 | -2.06 | -2.56 | -4.44 | 2.34 | -1.28 (inactive) | -0.968 | -1.24 | -1.6 (inactive) | -1.83 | 2.32 (inactive) | -2.53 (inactive) | 0.46 (inactive) | 1.43 (inactive) | 1.37 (inactive) | -1.4 (inactive) | -0.744 (inactive) | -2.95 | 0.331
COCCOC(=O)N1C(=O)[C@@]2(c3cc(C#CCNC(N)=O)ccc31)[C@H](C(=O)N1CCN(c3ncccn3)CC1)[C@H]1C(=O)O[C@H](c3ccccc3)[C@H](c3ccccc3)N1[C@@H]2c1ccc(O)cc1 | 0.722 | -0.118 | 0.568 | 0.445 | 1.17 | 0.866 | -0.709 (inactive) | -0.0604 | -0.564 | -0.824 (inactive) | -0.203 | -0.171 (inactive) | 0.0034 (inactive) | 0.386 (inactive) | 1.13 (inactive) | -0.34 (inactive) | 0.589 (inactive) | 1.15 (inactive) | 0.436 | -0.0129
COCCOC(=O)N1C(=O)[C@@]2(c3cc(C#CCNC(N)=O)ccc31)[C@H](C(N)=O)[C@H]1C(=O)O[C@H](c3ccccc3)[C@H](c3ccccc3)N1[C@@H]2c1ccc(O)cc1 | 1.05 | -0.142 | 0.779 | 0.394 | -0.896 | -0.507 | -0.0468 (inactive) | -0.883 | 0.326 | 1.22 (inactive) | 0.296 | -0.156 (inactive) | -0.477 (inactive) | 0.303 (inactive) | 1.01 (inactive) | 0.532 (inactive) | 0.769 (inactive) | 1.33 (inactive) | -0.392 | -0.245
O=C(NC1CC1)[C@@H]1c2ccccc2C(=O)N(C2CCCCC2)[C@H]1c1ccc(CO)cc1 | 1.35 | -0.27 | 1.12 | -0.856 | -0.591 | 1.38 | -0.724 (inactive) | 0.512 | -0.256 | 0.0989 (inactive) | -0.358 | 0.678 (inactive) | -1.27 (inactive) | -0.245 (inactive) | 0.292 (inactive) | -0.456 (inactive) | -0.185 (inactive) | 0.138 (inactive) | -0.166 | -0.323
N#Cc1ccc(NN2C(C(O)c3ccc(B(O)O)cc3)C=CC3CN(c4ccccc4)C(=O)C32)cc1 (stereo not given) | 0.222 | -0.463 | -0.35 | -0.104 | -1.29 | -2.14 | -0.643 (inactive) | -0.0762 | -0.696 | 0.238 (inactive) | -0.595 | -15.4 (active) | -1.25 (inactive) | -0.883 (inactive) | 0.475 (inactive) | 1.56 (inactive) | 0.898 (inactive) | 0.934 (inactive) | -0.662 | -0.0917
CCCCC=C[C@@H](NC(=O)C(C)(C)C)c1ccccc1 | -2.66 | -0.688 | -5.19 | -3.26 | -4.72 | -4.78 | -0.576 (inactive) | -0.895 | -2.82 | -0.938 (inactive) | -1.12 | 2.43 (inactive) | -2.58 (inactive) | 0.507 (inactive) | 0.563 (inactive) | 2.07 (inactive) | -0.275 (inactive) | -0.0819 (inactive) | -3.59 | -0.0095
CCCCC(=C=CC[C@H](O)c1ccccc1OCCO)CCO | -0.341 | -0.358 | 0.285 | -0.0455 | -0.857 | -0.95 | 0.101 (inactive) | -0.193 | -0.434 | 0.356 (inactive) | -0.259 | -1.3 (inactive) | 0.189 (inactive) | -0.228 (inactive) | 0.755 (inactive) | 0.493 (inactive) | -0.295 (inactive) | -0.224 (inactive) | -0.0336 | -0.223
O=C1NC(=O)C2C1C=CC(C(O)c1ccc(F)cc1)N2Nc1ccc(Cl)cc1Cl (stereo not given) | -2.35 | -0.275 | -3.57 | -2.88 | -2.29 | -3.47 | -0.472 (inactive) | -0.0645 | 0.174 | -2.11 (inactive) | -2.15 | -16.3 (active) | -1.28 (inactive) | 0.827 (inactive) | 1.06 (inactive) | -8.86 (active) | -0.2 (inactive) | -1.52 (inactive) | -1.79 | 0.285
